Screening results: PubChem BioAssay, National Center for Advancing Translational Sciences (NCATS)
An excerpt weighted towards active compounds, which were near 2.6% of everything screened.
TGFb SMAD3 inh = qHTS for Inhibitors of TGF-b; Potency, µM (series often up to 46.1 µM), inactives show at the highest dose activity, negative = inhibition, usual class: inhibitors; actives 1.2% (n = 410,000); HepG2 CAGA-GFP TGF-b/SMAD3 reporter, GFP fluorescence, 18 h; TGF-beta stimulated, 500 pg/mL final; also: potency is read from the fitted curve at half-maximal effect; % is scaled to controls: 0 for no effect and ±100 for the full control effect; nearly all actives have a fitted effect of over 65% in size
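Read-out: total well GFP (ex488/em500-530) summed from mean per-cell fluorescence. Cells: HEPG2 CAGA-GFP, 1% FBS DMEM, 18 h at 37 degrees C with 500 pg/mL final TGF-beta. Unstimulated wells served as the full-inhibition control; stimulated DMSO wells = 0%.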
HepG2 viability = qHTS for Inhibitors of TGF-b: Cytotox Counterscreen. actives 0.76% (n = 410,000). AID 588856, 2011. HepG2 CAGA-GFP viability, ATP luminescence, 18 h. Potency, µM (highest dose often 46.1 µM), for the others: at the top dose activity change, negative = cytotoxicity, actives largely listed as cytotoxic; also: potency is read from the fitted curve at half-maximal effect
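CellTiter-Glo luminescence gave cytotoxicity after 18 hours at 37 degrees C. The cells were HepG2 CAGA-GFP in 1% FBS DMEM, stimulated with 500 pg/mL TGF-beta after compound addition. %Activity was normalised to no-cell wells (complete cell-killing) and DMSO (no toxicity), and curves were fitted and classified.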
uPA surface inh = qHTS for Inhibitors of Cell Surface uPA Generation. cell surface uPA generation assay, qHTS. Potency, µM (top dose mostly 38.3 µM), for the others: at the highest dose activity change, negative = inhibition, actives largely listed as inhibitors. actives 0.31% (n = 330,000); active = well fitted inhibition curve with a large enough effect; inconclusive = small, poorly fitted or top-dose-only effect; inactive = no such curve, though single readings can be large or run the other way; tested in mouse RAW 264.7 cells; also: potency is read from the fitted curve at half-maximal effect; % is scaled to controls: 0 for no effect and ±100 for the full control effect; nearly all actives have a fitted effect of over 55% in size
ATXN2 expr inh = Primary qHTS for Inhibitors of ATXN expression; HEK-293 ATXN2-luciferase reporter, luminescence, 24 h; Potency, µM (doses to about 57 µM), without a hit: at the highest dose activity change, negative = inhibition, hits mostly inhibitors; actives 0.72% (n = 360,000); also: potency is read from the fitted curve at half-maximal effect; % is scaled to controls: 0 for no effect and ±100 for the full control effect; nearly all actives have a fitted effect of over 55% in size
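qHTS (up to 57 uM final) was run with 24 h compound exposure of reporter cells at 37 °C. Each well was multiplexed: SteadyGlo luminescence measured ATXN2-luciferase expression after a fluorogenic Gly-Phe-AFC viability readout (25 uM final).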
Giardia kill = Small Molecules that selectively kill Giardia lamblia: qHTS; Giardia lamblia trophozoite viability; activity change, % at 7.66 µM, hits read low; actives 0.15% (n = 340,000); AID 540267, 2011; in the data active = activity change below about -80%; inconclusive = between about -30% and that limit;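 also: parasites exposed to compound for two days anaerobically before the ATP read; % is scaled to controls: 0 for no effect and ±100 for the full control effect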
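Compounds were tested on trophozoites seeded at 100 cells/well and held 48 hrs at 37 deg C anaerobically. An ATP-based luminescent kit measured the remaining live cells.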
S2 tox = Viability Counterscreen for Primary qHTS for Inhibitors of ATXN expression; S2 cells (HEK-293 line with an ATXN2-luciferase reporter) viability, CellTiter-Fluor protease fluorescence, 24 h; Potency, µM (doses to about 56.7 µM), hits mostly cytotoxic; actives 0.49% (n = 400,000); AID 651635, 2014; also: potency is read from the fitted curve at half-maximal effect; nearly all actives have a fitted effect of over 40% in size
Starred values were filed as active, the others as inactive; i = inactive; ? = inconclusive; . = no result shown; ! = not confirmed by another sample. Unless noted, calls follow the shape of the dose curve; as a rule, active = well fitted curve in the direction sought with a large enough effect; inconclusive = small, poorly fitted or top-dose-only effect, or another doubt; inactive = no such curve, though single readings can be large; an effect the other way counts as inactive or inconclusive.

SMILES	TGFb SMAD3 inh	HepG2 viability	uPA surface inh	ATXN2 expr inh	Giardia kill	S2 tox
N#Cc1ccccc1Cn1cc(/C=C/[N+](=O)[O-])c2ccccc21	4.5µM*	7.1µM*	-16%	?	-2	.
O=[N+]([O-])c1ccc(/C=N\NS(=O)(=O)c2ccc(F)cc2)o1	?	-5%	8.9µM*	-12%	?	i
O=C(CCS(=O)(=O)c1nc(-c2cccs2)cc(C(F)(F)F)n1)Nc1cccc(O)c1	?	-93%	.	.	.	.
COc1cc([C@@H]2c3cc4c(cc3[C@@H](O[C@@H]3O[C@@H]5CO[C@@H](C)O[C@H]5[C@H](O)[C@H]3O)[C@H]3COC(=O)[C@H]23)OCO4)cc(OC)c1O	8%	-20%	?	1.1µM*	-29	?
O=c1cnnc(N/N=C/c2ccccn2)[nH]1	-30%	-24%	-19%	1.8µM*	-3	?
CCc1ccc(CNCc2c(C(=O)O)n(Cc3ccc(C)cc3)c3cc(C)ccc23)cc1	16µM*	18µM*	.	-10%	.	.
CCc1nnc(NC(=O)c2cccc(C(=O)Nc3nnc(CC)s3)n2)s1	0.25µM*	-54%	-1%	?	-4	?
Cc1ccn2c(Nc3ccccc3C)c(-c3ccccc3)nc2c1	-3%	13µM*	.	14%	.	?
Cc1snc(S(=O)(=O)/C(C#N)=N/Nc2ccc(C(F)(F)F)cc2)c1C#N	10µM*	-32%	1%	-9%	-6	i
O=C(NCC1Cc2cccc(-c3ncccn3)c2O1)C1CCOC1 (stereo not given)	.	.	.	.	.	i
Cc1cc(C(=O)c2ccccc2)c(NC(=O)CN2CCOCC2)s1	-1%	-1%	1%	.	-4	i
CC(=O)Oc1c(C)cc(Cl)cc1C(=O)Nc1ccc([N+](=O)[O-])cc1Cl	?	-42%	?	?	5	28µM*
Cc1ccccc1OCC(=O)NCC(=O)OCc1ccc2ccccc2c1	-2%	-12%	.	.	9	.
CCN(CC)S(=O)(=O)c1ccc(N/N=C(\C)c2ccc(OC)cc2O)nc1	8.9µM*	-63%	5.6µM*	.	-10	i
O=C(c1cccc(Cl)c1Cl)N(Cc1ccco1)Cc1cccs1	?	-28%	.	.	21	.
CNc1nc(-c2ccc3c(N)n[nH]c3c2)cc(N2C[C@@H](C(=O)NC3CCCCC3)CC[C@@H]2C)n1	.	.	.	-9%	.	.
CCCc1nc2oc3c(Cl)ncnc3c2c2c1CCCC2	0%	-51%	1%	?	?	?
CCOc1ccc(S(=O)(=O)Nc2ccc3c(c2)c(C(C)=O)c(C)n3S(=O)(=O)c2ccc(OCC)cc2)cc1	11µM*	-12%	.	.	.	.
COc1cc2c(NC3CCN(C)CC3)nc(N3CCCN(C)CC3)nc2cc1OCCN(C)CCN(C)C	4%	-7%	.	.	.	.
CCOC(=O)c1ccc(-c2c(-c3cc(OC)c(OC)c(OC)c3)noc2C)cc1F	11µM*	1%	?	-13%	1	?
O=C1C(c2ccccc2)=[N+]([O-])c2ccccc21	?	11µM*	?	?	-11	?
O=[N+]([O-])/C=C/c1cn(Cc2ccccc2)c2ccccc12	?	-47%	?	?	-13	?
COc1ccccc1C(=O)Nc1nc2cc3c(cc2s1)OCCO3	-3%	-52%	2.8µM*	-32%	?	?
COc1cc(=O)n2c(c1C(=O)N(C)Cc1nonc1C)CCN(C(=O)c1cccc(C)c1C)CC2	.	.	.	.	.	i
OC(CNCCc1ccccc1)COc1ccc(OCC(O)CNCCc2ccccc2)cc1 (stereo not given)	?	-90%	-4%	28µM*	?	?
SMILES	TGFb SMAD3 inh	HepG2 viability	uPA surface inh	ATXN2 expr inh	Giardia kill	S2 tox
CN(CC(=O)Nc1cccc(S(=O)(=O)N2CCCC2)c1)CC(=O)Nc1ccc(F)c(F)c1F	-2%	0%	-4%	-11%	-8	i
O=C1C(Cc2ccccc2)Nc2ncnc(N3CCc4ccccc4C3)c2N1Cc1ccc(Cl)cc1 (stereo not given)	18µM*	-20%	?	?	?	?
COC(=O)c1ccc2nc(-c3ccco3)c(Cc3ccc(OC)cc3C)n2c1	13µM*	-31%	.	-5%	.	?
COc1cc2ccccc2cc1C(=O)N/N=C/c1ccc2c(c1)OCO2	?	1%	?	-15%	-3	?
O=C(Nc1ccc(N2CCOCC2)c(Cl)c1)c1c(F)c(F)c(F)c(F)c1F	-4%	0%	-10%	13µM*	13	i
CCOC(=O)c1c(NC(C)=O)sc2c(O)c(CN3CCN(CC)CC3)ccc12	?	11µM*	-8%	14%	2	?
COc1cc(OC)c2c(-c3cccc(-c4ccc(CO)cc4)c3)cc(=O)oc2c1	5µM*	-4%	0.89µM*	?	23	i
c1ccc(Cc2nnc3n2CCN(Cc2cnc(-c4ccccc4)s2)CC3)cc1	.	.	.	.	.	i
Cn1cc(C(=O)[C@@H]2CCc3nc[nH]c3C2)c2ccccc21	.	.	.	-9%	.	i
COc1ccc(CCNC(=O)CSc2nnc3ccccn23)cc1	0.45µM*	3%	2%	7%	0	i
CC(C)CC(=O)N1C/C=C\C[C@@H](c2ccc(Cl)cc2)N(Cc2ccc(Cl)cc2)C(=O)[C@@H]1Cc1ccccc1	?	-40%	.	.	.	.
O=C(Cc1ccc([N+](=O)[O-])cc1)NCc1cccnc1	14%	14%	4%	-5%	-7	i
O=C1C(Cc2ccccc2)Nc2ncnc(N3CCCCC3)c2N1Cc1ccc(Br)cc1 (stereo not given)	?	3.2µM*!	-14%	-6%	23	i
Clc1ccc(CNc2ncnc3nc[nH]c23)cc1	11%	-2%	.	.	-18	.
CCCCCCN1C[C@@H](n2cc(C3CC3)nn2)[C@H](O)C[C@@H]1c1ccc(OC)cc1	?	-7%	.	?	.	20µM*
C=CCc1cccc(/C=N/NC(=O)C(C)Nc2ccc(C)cc2)c1O (stereo not given)	?	-70%	-6%	22µM*	10	i
CN1C(=O)NC2(O)C(=O)c3ccccc3C12O (stereo not given)	-4%	10µM*	0%	-20%	2	i
O=C(Nc1cccc2cccnc12)c1c(Cl)cc(Cl)cc1Cl	4%	7%	.	.	-8	.
CC(Oc1ccccc1)C(=O)Nc1nnc(S(=O)(=O)N2CCCCC2)s1 (stereo not given)	3%	-2%	3%	15%	-84*	i
CCn1c2ccccc2c2cc(/C=C3\C=Cc4ccccc43)ccc21	9%	-21%	.	.	.	.
